Test results: PubChem BioAssay (NCATS)
Results filed as inconclusive are left out. A call without a number means that no potency is given here. Unmarked numbers belong to inactive results. Calls of active or inactive are those of the source. Unless noted, calls follow the shape of the full dose curve.

Columns and labels:
[1] = qHTS for Inhibitors of the Functional Ribonucleoprotein Complex (vRNP) of Lassa (LASV) Arenavirus: Viability assay - alamar blue signal for LASV Primary Screen (AID 1347083; calls by dose curve; tested in HEK293 reporter line; also: nearly all actives have a fitted effect of over 80% in size; as to activity change, negative = reduced viability: series mostly up to about 57 µM)
[2] = qHTS for Inhibitors of the Functional Ribonucleoprotein Complex (vRNP) of Lymphocytic Choriomeningitis Arenaviruses (LCMV): Viability assay - alamar blue signal for LCMV Primary Screen (AID 1347085; calls by dose curve; tested in HEK293 reporter line; also: nearly all actives have a fitted effect of over 80% in size; as to activity change, negative = lower viability: series mostly up to about 57 µM)
[3] = biological target: Nucleoprotein (Lymphocytic choriomeningitis virus (strain Armstrong)) (UniProt P09992); assay: qHTS for Inhibitors of the Functional Ribonucleoprotein Complex (vRNP) of Lymphocytic Choriomeningitis Arenaviruses (LCMV): LCMV Primary Screen - GLuc reporter signal (AID 1347086); also: nearly all actives have a fitted effect of over 70% in size; as to activity change, negative = inhibition: series mostly up to about 57 µM
Potency is read from the fitted curve at half-maximal effect.

Chain of Nucleoprotein (Lymphocytic choriomeningitis virus (strain Armstrong)) (P09992 whole entry, looked up): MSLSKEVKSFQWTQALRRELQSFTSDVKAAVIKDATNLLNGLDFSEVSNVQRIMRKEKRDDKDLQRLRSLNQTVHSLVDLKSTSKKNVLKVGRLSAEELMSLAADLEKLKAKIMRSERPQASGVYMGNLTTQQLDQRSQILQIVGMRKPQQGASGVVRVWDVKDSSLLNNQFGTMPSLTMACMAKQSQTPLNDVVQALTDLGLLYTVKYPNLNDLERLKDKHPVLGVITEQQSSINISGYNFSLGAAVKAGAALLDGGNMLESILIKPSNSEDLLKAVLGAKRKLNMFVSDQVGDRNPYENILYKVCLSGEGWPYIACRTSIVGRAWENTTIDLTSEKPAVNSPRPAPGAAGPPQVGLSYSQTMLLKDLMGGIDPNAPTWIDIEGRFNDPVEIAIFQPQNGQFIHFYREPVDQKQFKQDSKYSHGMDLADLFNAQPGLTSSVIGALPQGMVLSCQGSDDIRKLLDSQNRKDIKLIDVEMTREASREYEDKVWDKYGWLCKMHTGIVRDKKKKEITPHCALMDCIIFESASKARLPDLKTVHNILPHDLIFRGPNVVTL

With `OC[C@H]1O[C@@H](Oc2ccc(O)cc2)[C@H](O)[C@@H](O)[C@@H]1O` the Potency [1] was “inactive”, the Potency [2] was “inactive” and the Potency [3] was “inactive”.

In the case of `CCCCCCCCCCCCCCCCCC(=O)O`, the Potency [1] is reported as “inactive”, the Potency [2] is reported as “inactive” and the Potency [3] is reported as “inactive”.

With `CCN(CC)CC#CCOC(=O)C(O)(c1ccccc1)C1CCCCC1` (centres undefined) the Potency [1] was “inactive”, the Potency [2] was “inactive” and the Potency [3] was “inactive”.

With `C[N+](C)(C)CC(O)CC(=O)[O-]` (centres undefined) the Potency [1] was “inactive”, the Potency [2] was “inactive” and the Potency [3] was “inactive”.

For `O=C(O)[C@H](O)c1ccccc1`, the Potency [1] was “inactive”, the Potency [2] was “inactive” and the Potency [3] was “inactive”.

With `Oc1c(Br)cc(Br)c2cccnc12` the Potency [1] was “inactive”, the Potency [2] was “inactive” and the Potency [3] was “inactive”.

With `CCCC(O)C(CC)CO` (centres undefined) the Potency [1] was “inactive”, the Potency [2] was “inactive” and the Potency [3] was “inactive”.

In the case of `COc1c(N2C[C@@H]3CCCN[C@@H]3C2)c(F)cc2c(=O)c(C(=O)O)cn(C3CC3)c12`, the Potency [1] is reported as “inactive”, the Potency [2] is reported as “inactive” and the Potency [3] is reported as “inactive”.

With `C/C(=N\O)c1ccc(OCC(=O)N2CCCCC2)cc1` the Potency [1] was “inactive”, the Potency [2] was “inactive” and the Potency [3] was “inactive”.

In the case of `Nc1ncnc2c1ncn2[C@@H]1O[C@H](COP(=O)(O)O)[C@@H](O)[C@H]1O`, the Potency [1] is reported as “inactive”, the Potency [2] is reported as “inactive” and the Potency [3] is reported as “inactive”.

For `COc1cc(NS(=O)(=O)c2ccc(N)cc2)nc(C)n1`, the Potency [1] was “inactive”, the Potency [2] was “inactive” and the Potency [3] was “inactive”.

In the case of `COC(=O)C1=C(C)NC(C)=C(C(=O)OCC(C)=O)C1c1ccccc1[N+](=O)[O-]` (centres undefined), the Potency [1] is reported as “inactive”, the Potency [2] is reported as “inactive” and the Potency [3] is reported as “inactive”.

In the case of `C=CCN1CCc2nc(N)sc2CC1`, the Potency [1] is reported as “inactive”, the Potency [2] is reported as “inactive” and the Potency [3] is reported as “inactive”.

With `C/C(=N\O)[C@@H](C)NCC(C)(C)CN[C@H](C)/C(C)=N/O` the Potency [1] was “inactive”, the Potency [2] was “inactive” and the Potency [3] was “inactive”.

In the case of `CC1(C)Oc2ccc(C#N)cc2[C@@H](N2CCCC2=O)[C@@H]1O`, the Potency [1] is reported as “inactive”, the Potency [2] is reported as “inactive” and the Potency [3] is reported as “inactive”.

With `CCCCCCn1c(=O)c2c(ncn2C)n(C)c1=O` the Potency [1] was “inactive”, the Potency [2] was “inactive” and the Potency [3] was “inactive”.

`N=C(N)N1CCc2ccccc2C1` showed an activity change, negative = reduced viability [1] of -0.684% [at 5.82 µM], an activity change, negative = lower viability [2] of -9.02% [at 5.82 µM] and an activity change, negative = inhibition [3] of -2.35% [at 5.82 µM].

For `CO[C@H]1C[C@@H]2CC[C@@H](C)[C@@](O)(O2)C(=O)C(=O)N2CCCC[C@@H]2C(=O)O[C@H]([C@H](C)C[C@@H]2CC[C@H](OCCO)[C@H](OC)C2)CC(=O)[C@H](C)C=C(C)[C@@H](O)[C@@H](OC)C(=O)[C@H](C)C[C@H](C)C=CC=CC=C1C`, the Potency [1] was 8.6 nM (active), the Potency [2] was 76.9 nM (active) and the Potency [3] was 544 nM (active).

For `CCN(CC)S(=O)(=O)c1ccc(C(=O)O)cc1`, the Potency [1] was “inactive”, the Potency [2] was “inactive” and the Potency [3] was “inactive”.

In the case of `O=C(O)Cc1sc(-c2ccccc2)nc1-c1ccc(Cl)cc1`, the Potency [1] is reported as “inactive”, the Potency [2] is reported as “inactive” and the Potency [3] is reported as “inactive”.

In the case of `CC(C)(C)c1cc(C=O)cc(C(C)(C)C)c1O`, the Potency [1] is reported as “inactive”, the Potency [2] is reported as “inactive” and the Potency [3] is reported as “inactive”.

In the case of `Nc1ccc(S(=O)(=O)Nc2ccc(Cl)nn2)cc1`, the Potency [1] is reported as “inactive”, the Potency [2] is reported as “inactive” and the Potency [3] is reported as “inactive”.

For `C[C@]12CCC(=O)C=C1CC[C@H]1[C@@H]3CC[C@](O)(C(=O)CO)[C@@]3(C)C[C@H](O)[C@@]12F`, the Potency [1] was “inactive”, the Potency [2] was “inactive” and the Potency [3] was “inactive”.

In the case of `CCCCC(O)/C=C(C)/C=C/C=C/C(=O)N1CCCC1=O` (centres undefined), the Potency [1] is reported as “inactive”, the Potency [2] is reported as “inactive” and the Potency [3] is reported as “inactive”.

With `CCN[C@H]1CN(CCCOC)S(=O)(=O)c2sc(S(N)(=O)=O)cc21` the Potency [1] was “inactive”, the Potency [2] was “inactive” and the Potency [3] was “inactive”.

With `NS(=O)(=O)c1cc(C2(O)NC(=O)c3ccccc32)ccc1Cl` (centres undefined) the Potency [1] was “inactive”, the Potency [2] was “inactive” and the Potency [3] was “inactive”.

For `CCN(CC)CCNC(=O)c1ccc(N)cc1`, the Potency [1] was “inactive”, the Potency [2] was “inactive” and the Potency [3] was “inactive”.

For `COc1nccnc1NS(=O)(=O)c1ccc(N)cc1`, the Potency [1] was “inactive”, the Potency [2] was “inactive” and the Potency [3] was “inactive”.

With `CCCOc1ccc2c(c1)CC[C@@H]1[C@@H]2CC[C@]2(C)C(OC)CC[C@@H]12` (some centres undefined) the Potency [1] was “inactive”, the Potency [2] was “inactive” and the Potency [3] was “inactive”.

In the case of `O=C1[C@@H]2[C@H]3CC[C@H](C3)[C@@H]2C(=O)N1CCCCN1CCN(c2ncccn2)CC1`, the Potency [1] is reported as “inactive”, the Potency [2] is reported as “inactive” and the Potency [3] is reported as “inactive”.

In the case of `C=CC(N)CCC(=O)O` (centres undefined), the Potency [1] is reported as “inactive”, the Potency [2] is reported as “inactive” and the Potency [3] is reported as “inactive”.

For `NCCCNCCSP(=O)(O)O`, the Potency [1] was “inactive”, the Potency [2] was “inactive” and the Potency [3] was “inactive”.

In the case of `COc1ccc(Cc2cnc(N)nc2N)cc1OC`, the Potency [1] is reported as “inactive”, the Potency [2] is reported as “inactive” and the Potency [3] is reported as “inactive”.

With `CC(=O)Oc1cc(C(C)C)c(OCCN(C)C)cc1C` the Potency [1] was “inactive”, the Potency [2] was “inactive” and the Potency [3] was “inactive”.

For `CC(C)Cn1cnc2c(N)nc3ccccc3c21`, the Potency [1] was “inactive”, the Potency [2] was “inactive” and the Potency [3] was “inactive”.

With `Cc1c(Nc2ncccc2C(=O)O)cccc1C(F)(F)F` the Potency [1] was “inactive”, the Potency [2] was “inactive” and the Potency [3] was “inactive”.

With `O=C(/C=C/c1ccccc1)OCc1ccccc1` the Potency [1] was “inactive”, the Potency [2] was “inactive” and the Potency [3] was “inactive”.

With `CC(C)COC(=O)c1ccc(N)cc1` the Potency [1] was “inactive”, the Potency [2] was “inactive” and the Potency [3] was “inactive”.
